Measured values published in PubChem BioAssay AID463173 (ICCB-Longwood Screening Facility, Harvard Medical School, 2010).
In all, about 52,000 compounds went through this assay and about 4,300 (8.3%) were called active. Rule as the data show it: active = survival mostly below about 52% (no sharp cut-off); inactive = mostly above about 56%. The full list was thinned out, with actives kept by preference.

What follows are compounds tested on DeltatarO mutant (assay: S. aureus survival, RN4220 and DeltatarO strains – OD600, teichoic acid synthesis inhibitors, primary screen (AID 463173)). Conditions: S. aureus RN4220 wild type/DeltatarO growth, OD600, 18 h, stronger effect = lower value, screened at 18.75 µg/mL (by protocol).
`CC(C)c1ccccc1NC(=O)CN(c1ccccc1)S(=O)(=O)N(C)C` was tested, and the survival was 81% (inactive).
`Cc1ccc(-c2c3c(=O)n(C)c(=O)n(C)c3c3n2-c2ccccc2NC3c2ccc(C)cc2O)cc1` (stereo not given) was tested, and the survival was 2% (active).
With `CCOC(=O)c1cnc2c(ccc3ccccc32)c1Nc1ccc(N(C)C)cc1` the survival was 0% (active).
With `Cc1ccc(NC(=O)N2CCC(CN3CCCCCC3)CC2)c(Cl)c1` the survival was 84% (inactive).
`Cc1ccc(OC(C)C(=O)Nc2nonc2-c2ccc(Br)cc2)cc1C` (stereo not given) was tested, and the survival was 66% (inactive).
With `COC(=O)c1ccccc1NC(=O)c1cc2ccccn2n1` the survival was 73% (inactive).
`Cc1oc2ncnc(N3CCOCC3)c2c1C(=O)NCCc1ccccc1` was tested, and the survival was 89% (inactive).
`COc1ccc(-c2csc3ncnc(Nc4ccc(OC)cc4OC)c23)cc1` was tested, and the survival was 64% (inactive).
In the case of `COc1ccc(CCNC(=O)CCS(=O)(=O)c2cc3c(cc2Cl)NC(=O)CO3)cc1OC`, the survival is reported as 90% (inactive).
With `CC(C)c1ccc(NC(=O)c2ccc3c(c2)CCN3S(=O)(=O)c2ccccc2)cc1` the survival was 44% (active).
For `CC(=O)N(C)c1nc(-c2ccccc2)cs1`, the survival was 80% (inactive).
In the case of `Cc1nnc2c(Nc3cccc(O)c3)nc3ccccc3n12`, the survival is reported as 68% (inactive).
`CC(=O)Nc1ccc(S(=O)(=O)N2CCC(NC(=O)Nc3cccc(F)c3)CC2)cc1` was tested, and the survival was 91% (inactive).
`O=C(CSc1oc(-c2ccc(F)cc2)nc1S(=O)(=O)c1ccccc1)c1ccc(Cl)cc1` was tested, and the survival was 55% (inactive).
With `O=C(CN1C(=O)C2CCCCN2c2ccc(C(=O)N3CCCC3)cc21)NCc1cccc(F)c1` (stereo not given) the survival was 66% (inactive).
`COc1ccc(NC(=O)C(Cc2ccccc2)NS(=O)(=O)c2ccc3c(c2)CCN3C(C)=O)cc1` (stereo not given) was tested, and the survival was 72% (inactive).
With `CCOc1ccc(NC(=O)Cn2c(=O)n(CC(=O)NCCc3ccccc3)c(=O)c3sccc32)cc1` the survival was 71% (inactive).
`CCOC(=O)c1cc2c(=O)n3ccccc3nc2n(CCOC)c1=NC(=O)c1cc2ccccc2o1` was tested, and the survival was 58% (inactive).
`O=C(CN1CCN(Cc2ccccc2Cl)C1=O)NCCc1ccc(Cl)cc1` was tested, and the survival was 49% (inactive).
For `CCOc1ccc(CCNC(=O)c2cnc3c(-c4ccc(F)cc4)c(C)nn3c2C)cc1OCC`, the survival was 134% (inactive).
With `CCCCNc1nc(Oc2ccc(=O)n(C)n2)nc(N2CCOCC2)n1` the survival was 81% (inactive).
`COc1ccc(N2CCN(C(CNC(=O)C(=O)NCc3cccnc3)c3cccnc3)CC2)cc1` (stereo not given) was tested, and the survival was 102% (inactive).
For `CN(c1ccccc1)S(=O)(=O)c1ccc(NC(=O)c2nc(S(C)(=O)=O)ncc2Cl)cc1`, the survival was -1% (active).
In the case of `CCC(=O)C1=C(c2ccc(F)cc2)N(C(=O)CC)n2c(nnc2-c2ccc(OC)cc2)S1`, the survival is reported as 66% (inactive).
`CCn1cc(C(=O)Nc2cccc(Cl)c2)c2cc(OC)c(OC)cc2c1=O` was tested, and the survival was 46% (active).
With `COc1ccc(S(=O)(=O)NCCc2nnc3ccc(SCC(=O)Nc4ccc(C(F)(F)F)cc4)nn23)cc1` the survival was 81% (inactive).
In the case of `COc1ccc(C2(C(=O)O)CCCC2)cc1OC`, the survival is reported as 107% (inactive).
With `Cc1ccc(NC(=O)CSc2nc(C)c(Cc3ccccc3)c(=O)[nH]2)cc1` the survival was 48% (inactive).
In the case of `Cn1c(=O)oc2cc(S(=O)(=O)N3CCC(C(=O)N4CCN(c5ccc(Cl)cc5)CC4)CC3)ccc21`, the survival is reported as 56% (inactive).
In the case of `COc1ccc(CNc2nc(-c3ccco3)nn2C(=O)CC(C)C)cc1`, the survival is reported as 103% (inactive).
`CCCCOc1cccc(C(=O)N(Cc2ccc(N(C)C)cc2)C2CCS(=O)(=O)C2)c1` (stereo not given) was tested, and the survival was 56% (inactive).
In the case of `Fc1ccc(C(Nc2ccccc2Cl)c2nnc(-c3ccccc3Cl)o2)cc1` (stereo not given), the survival is reported as 83% (inactive).
For `CCC(C(=O)Nc1cccc(C#N)c1)n1nc(-c2ccccc2)ccc1=O` (stereo not given), the survival was 40% (active).
With `Cc1ccc(S(=O)(=O)N(CC(=O)Nc2cccnc2)c2cc(Cl)ccc2C)cc1` the survival was 78% (inactive).
In the case of `CCOC(=O)c1c(S(=O)(=O)NCC(=O)N(C)Cc2ccccc2)c(C)n(C)c1C`, the survival is reported as 89% (inactive).
In the case of `CCOc1ccc(N(CC(=O)Nc2cc(C)ccc2C)S(=O)(=O)c2c(C)[nH]c(=O)[nH]c2=O)cc1`, the survival is reported as 69% (inactive).
With `CCOC(=O)c1c(NC(=O)/C=C/c2ccccc2)sc2c1CCCC2` the survival was 75% (inactive).
`O=C(NCc1ccccc1Cl)c1cc2ccccc2o1` was tested, and the survival was 74% (inactive).
With `CN(C)c1ccc(NC(=O)Cn2c(SCc3ccccc3F)nc3cccnc32)cc1` the survival was 124% (inactive).
With `Cc1ccc(S(=O)(=O)Nc2nc3n(n2)C(c2ccc(F)cc2)C=C(c2ccccc2)N3)cc1` (stereo not given) the survival was 29% (active).
For `O=C(Cn1c(-c2cccs2)cc2cc(F)ccc21)N1CCN(c2ccccc2)CC1`, the survival was 71% (inactive).
With `CCN1CCN(Cc2nc3cc(NC(=O)c4cc(OC)c(OC)c(OC)c4)ccc3n2CC)CC1` the survival was 84% (inactive).
For `COC(=O)c1cc2sccc2n1Cc1nc(-c2cccc(Cl)c2)oc1C`, the survival was 83% (inactive).
In the case of `Cc1ccc(NC(=O)Cn2cc(S(=O)(=O)c3ccc(C)cc3)c(=O)c3cc4c(cc32)OCO4)cc1`, the survival is reported as 58% (inactive).
In the case of `CCn1c(=O)cc(OCC(=O)Nc2cc(Cl)c(OC)cc2OC)c2ccccc21`, the survival is reported as 69% (inactive).
In the case of `Cc1cc(C)c(NC(=O)CSc2ccc(-c3sc(-c4ccccc4)nc3C)nn2)c(C)c1`, the survival is reported as 33% (inactive).
With `CCC(C(=O)Nc1ccccc1)n1nc(-c2cc(C)ccc2C)ccc1=O` (stereo not given) the survival was 37% (active).
`Cc1sc(-n2cccc2)c(C(C)NC(=O)Nc2cccc(C(F)(F)F)c2)c1C` (stereo not given) was tested, and the survival was 23% (active).
In the case of `Cc1ccc2oc(-c3cc(NC(=O)Cc4ccccc4)ccc3Cl)nc2c1`, the survival is reported as 52% (active).
`COC(=O)c1ccc(Cn2c(SCc3cccc(C)c3)nc3ccncc32)cc1` was tested, and the survival was 83% (inactive).
`O=C(Cn1cc(S(=O)(=O)Cc2cccc(Cl)c2)c2ccccc21)NCc1ccccc1Cl` was tested, and the survival was 91% (inactive).
`Cc1ccc(CCNC(=O)C2COc3ccccc3C2)cc1` (stereo not given) was tested, and the survival was 74% (inactive).
For `CCOC(=O)c1cnc2c(C)cccc2c1Nc1ccc(OC(C)C)cc1`, the survival was 2% (active).
`Cc1cc(C)cc(NS(=O)(=O)c2ccc3[nH]cc(C(=O)N(C)Cc4ccccc4)c(=O)c3c2)c1` was tested, and the survival was 102% (inactive).
`Cc1ccc(C(c2ccccc2)c2c(C)[nH]c3ccccc23)s1` (stereo not given) was tested, and the survival was 26% (active).
For `Cc1cccc(Cc2c(C)nc3nc(SCC(=O)NC4CCCCC4)nn3c2C)c1`, the survival was 40% (active).
In the case of `CCN(CC)C(=O)Cn1c(SCCOc2ccc(Cl)cc2)nc2ccccc21`, the survival is reported as 43% (active).
For `Cc1cc2[nH]c(=O)c(=O)[nH]c2cc1S(=O)(=O)NCc1ccc(F)cc1`, the survival was 112% (inactive).
In the case of `COCCNC(=O)Cn1c(=O)n(-c2ccc(C)c(C)c2)c(=O)c2c3c(sc21)CCCCC3`, the survival is reported as 86% (inactive).
`O=C(c1cccs1)N(Cc1cccnc1)c1nc2c(Cl)cccc2s1` was tested, and the survival was 82% (inactive).
With `COc1cc2c(cc1OC)-c1n[nH]c(=S)n1C(C)(C)C2` the survival was 90% (inactive).
`CCOc1ccc(CNC(=O)c2ccc(-c3nc(CS(=O)(=O)c4ccccc4)c(C)o3)cc2)cc1` was tested, and the survival was 76% (inactive).
With `O=C(Cn1nc(C(F)(F)F)c2c1CCC2)Nc1ccc(Cl)cc1` the survival was 54% (inactive).
With `COC(=O)CSc1nc2c(cc1C#N)CCCC2` the survival was 106% (inactive).
For `CCc1ccccc1NC(=O)Cn1c(=O)n(Cc2ccc(OC)cc2)c(=O)c2oc3ccccc3c21`, the survival was 70% (inactive).
